Screening data as filed in PubChem.
RE007 growth inh: less growth of the S. pombe RE007 Vpr strain | AID 651644 | Potency, µM (series often up to 92.2 µM), without a hit: top-dose activity change, negative = less growth, usual class: inhibitors | 0.21% of 360,000 active | S. pombe RE007 Vpr strain, BacTiter-Glo ATP luminescence, 24 h; active means well fitted falling curve with a large enough effect; inconclusive means small, poorly fitted or top-dose-only effect; inactive means no such curve, though single readings can be large or run the other way; further: potency means the concentration at half of the fitted maximal effect; on the % scale 0 is the no-effect control and ±100 the full control effect; nearly all actives have a fitted effect of over 50% in size
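Fission yeast RE007 carrying one integrated HIV-1 vpr copy, seeded at OD 0.01 in PMG+AL medium with 23 nL pinned compound. Grown 24 h at 30 degrees; viability read by BacTiter-Glo luminescence after 5 min.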
Shiga toxin inh: blocks Shiga toxin action in Vero cells; Vero cells, Shiga toxin protein synthesis inhibition reporter; inhibition, % at 38.7 µM; 9.2% of 290,000 active; in the data active means inhibition mostly above about 28%, no sharp cut-off; inactive means mostly below about 43%; further: 0% is about no effect
Cycloheximide cs: counter-screen hit for Shiga toxin inhibitors, cycloheximide; cell reporter, cycloheximide protein synthesis inhibition counterscreen; max response, %; 12% of 300,000 active; in the data active means max response mostly above about 13%, no sharp cut-off; inactive means mostly below about 14%; further: read at 38.3 µM for the half of the compounds with a filed dose; 0% is about no effect
LmPK inh: blocks Leishmania mexicana pyruvate kinase activity | purified LmPK, Kinase-Glo ATP luminescence, 1 h | AID 1721 | 0.37% of 290,000 active | Potency, µM (highest dose often 57.5 µM), for the others: top-dose activity change, negative = inhibition, most hits filed as inhibitors; further: potency means the concentration at half of the fitted maximal effect; on the % scale 0 is the no-effect control and ±100 the full control effect
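Pyruvate kinase activity monitored as ATP production (luciferase luminescence). Conditions: 0.1 nM enzyme, 0.5 mM PEP, 0.1 mM ADP, 1 h, RT; normalized against uninhibited and no-enzyme wells.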
FBPA Giardia inh: blocks Giardia fructose-bisphosphate aldolase activity; purified Giardia FBPA; A8B2U2; Potency, µM (top dose mostly 59.6 µM), for the others: at the top dose activity, negative = inhibition, most hits filed as inhibitors; 0.71% of 290,000 active; further: potency means the concentration at half of the fitted maximal effect; on the % scale 0 is the no-effect control and ±100 the full control effect; nearly all actives have a fitted effect of over 55% in size
Target sequence (A8B2U2 whole entry, looked up): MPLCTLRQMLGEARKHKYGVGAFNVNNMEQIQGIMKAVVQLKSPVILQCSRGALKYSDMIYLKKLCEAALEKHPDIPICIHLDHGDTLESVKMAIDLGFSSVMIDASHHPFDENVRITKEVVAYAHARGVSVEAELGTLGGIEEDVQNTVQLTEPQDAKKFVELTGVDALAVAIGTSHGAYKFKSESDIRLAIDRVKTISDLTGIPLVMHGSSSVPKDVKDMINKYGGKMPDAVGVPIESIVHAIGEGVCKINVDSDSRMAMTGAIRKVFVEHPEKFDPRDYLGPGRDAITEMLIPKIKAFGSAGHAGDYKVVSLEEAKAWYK
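40 nM FBPA preincubated 10 min at RT with compound (up to 57.5 uM final), then substrate plus GAPDH/TPI/NAD/arsenate coupling and diaphorase/resazurin added. Fluorescence read after 20 min at RT, 525/598 nm.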
Tb PYK inh: inhibitors of Trypanosoma brucei pyruvate kinase. Q57TT1. TbPYK enzyme, Kinase-Glo Plus ATP luminescence, 45 min. Potency, µM (highest dose often 76.8 µM), without a hit: at the highest dose activity, negative = inhibition, usual class: inhibitors. 0.12% of 410,000 active. AID 624173; further: potency means the concentration at half of the fitted maximal effect; on the % scale 0 is the no-effect control and ±100 the full control effect; nearly all actives have a fitted effect of over 50% in size
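In this concentration-response screen, enzyme-free wells defined baseline while DMSO plates tracked drift. Each reaction combined TbPYK, substrate, compound and 130 uM ADP for 45 min at room temperature. Kinase-Glo Plus luminescence gave the signal.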
* marks the source's active call; other numbers are inactive results; ? = inconclusive; · = not tested or not shown; [ ] = another dose, or the depositor's remark. This excerpt belongs to a sample that is enriched for hits. Unless noted, the call rests on the fitted dose curve; in most records, active means well fitted curve in the direction sought with a large enough effect; inconclusive means small, poorly fitted or top-dose-only effect, or another doubt; inactive means no such curve, though single readings can be large; an effect the other way counts as inactive or inconclusive.

SMILES	RE007 growth inh	Shiga toxin inh	Cycloheximide cs	LmPK inh	FBPA Giardia inh	Tb PYK inh
COc1cccc(-c2nc(-c3ccc(NC(=O)c4cccs4)cc3)no2)c1	5%	64*	56*	-3%	2%	-3%
CC1OC(CCc2cccc(Cl)c2)Cc2[nH][nH]c(=O)c21 (stereo unspecified)	-20%	·	·	·	·	-6%
Cc1nc(NC(=O)/C=C/c2ccccc2)sc1C(=O)N(C)C	·	80*	40*	2%	3%	-4%
CC1COC(=O)O1 (stereo unspecified)	·	-3	4	·	1%	·
CCc1ccc(NC(=O)c2cc(-c3cccs3)on2)cc1	-3%	100*	38*	-5%	0%	-6%
O=C(Nc1ccc(Cl)cc1)c1cccs1	?	82*	60*	-4%	-10%	-2%
CCOC(=O)c1c(C)[nH]c(/C(C)=N/O)c1C	-17%	16	12	-5%	2%	3%
CCC(C)Sc1oc(-c2ccco2)nc1S(=O)(=O)c1ccc(C)cc1 (stereo unspecified)	·	·	·	·	·	4%
CCc1ccc2[nH]cc(S(=O)(=O)c3ccc(C)c(C)c3)c(=O)c2c1	-5%	-4	-4	2%	11%	-3%
CSc1ccc(CN2CCC2(C)C(=O)Nc2ccc3c(c2)OCO3)cc1 (stereo unspecified)	-10%	·	·	·	·	-8%
COC(=O)CNC(=O)C1(CC(C)C)C=CCN1C(=O)c1ccccc1 (stereo unspecified)	·	·	·	·	2%	·
CC(=O)Nc1cccc(-c2csc(Nc3ccc(Cl)cn3)n2)c1	?	146*	46*	4%	-5%	-2%
O=C(Nc1ccc(Cl)cc1)Nc1ccc(-c2cnco2)cc1	-15%	29	20*	-2%	-3%	-11%
CC(/C=N/NC(=O)c1ccncc1)=C\c1ccc(C(C)C)cc1	-5%	128*	52*	0%	6%	-4%
COc1ccccc1NC(=O)CSc1nnc(-c2ccccn2)n1Cc1ccco1	-11%	13	-5	1%	2%	0%
Cc1ccc(C)c(N2N=C(C(=O)OCC(=O)N(C)c3ccccc3)CCC2=O)c1	-13%	·	·	·	·	0%
COCCCNC(=O)CSc1nc2nc(C)c(Cc3ccccc3Cl)c(C)n2n1	·	·	·	·	·	1%
O=C1c2ccccc2C(Nc2ccc(Cl)cn2)N1c1ccccn1 (stereo unspecified)	-1%	3	0	0%	-7%	-8%
C=C1CCN(C(CC(C)C)C(=O)NCc2ccc(Cl)cc2)S(=O)(=O)c2ccccc21 (stereo unspecified)	·	-9	-3	·	-3%	·
COc1ccc(C)cc1NC(=O)c1c2c(nc3ccccc13)C(=O)N(C1CCCCC1)C2	·	·	·	·	·	1%
CCN1C(=O)c2ccccc2S(=O)c2ccc(C(=O)N3CCN(c4cccc(Cl)c4)CC3)cc21 (stereo unspecified)	·	·	·	·	·	0%
Cc1cccc2[nH]c(SCC(=O)O)nc12	-9%	-10	-5	1%	2%	0%
C/C(=N/NC(=O)c1nnn(-c2nonc2N)c1-c1ccccc1)c1ccc2c(c1)OCO2	2%	-2	-3	0%	6%	0%
COC(=O)c1sccc1N/N=C/c1ccc(OC)c(OC)c1OC	0%	39*	47*	-5%	-1%	1%
Cc1cccc(NC(=O)c2cc(-c3ccc(C)c(C)c3O)n[nH]2)c1	0%	92*	49*	2%	7%	4%
SMILES	RE007 growth inh	Shiga toxin inh	Cycloheximide cs	LmPK inh	FBPA Giardia inh	Tb PYK inh
C=CCNC(=O)NC(=S)c1ccccc1	-26%	24	23*	-10%	-14%	4%
Cc1cccc(N=CC=C2OC(C)(C)C(C)(C)O2)c1	-13%	108*	36*	1%	0%	-6%
COc1ccc(C(=O)NCc2nnnn2-c2ccc(C)c(C)c2)cc1	·	·	·	·	·	2%
N/C(=N\OC(=O)COc1ccccc1)c1ccncc1	3%	83*	43*	2%	9%	-2%
CN(C)Cc1c(O)ccc2c1O/C(=C\C=C\c1ccccc1)C2=O	-6%	18	13*	-1%	-8%	0%
O=C(CCc1ccccc1)NCCSc1ccccc1	14%	95*	31*	0%	1%	-2%
COC(=O)c1cccc(NC(=O)c2ccco2)c1	-2%	4	-3	-4%	4%	1%
CCNC(=O)Oc1ccc[nH]c1=O	·	-6	-8	-4%	4µM*	7%
CCC(C)NS(=O)(=O)c1ccc(NC(=O)c2cccs2)cc1 (stereo unspecified)	4%	-2	-3	2%	0%	-5%
Cc1cccc(C(=O)Nc2ccc(C(=O)c3ccccc3)cc2)c1	-17%	·	·	·	·	-4%
O=C(NCc1ccccn1)Nc1cccc(NC(=O)NCc2ccccn2)c1	-4%	12	5	6%	-6%	5%
O=C(OCc1cn([C@@H]2CN(Cc3cccs3)[C@@H](c3ccc(Cl)cc3)C[C@H]2O)nn1)c1ccccc1	6%	·	·	·	·	-12%
O=C(N/N=C/c1cccnc1)c1ccc(NC(=O)c2ccc(Cl)cc2)cc1	1%	-5	-3	5%	5%	-2%
O=C1NC(c2ccc(O)cc2)Nc2ccccc21 (stereo unspecified)	6%	16	13*	0%	-4%	0%
COC(=O)c1cc(Cl)c(NC(=O)C(C)C)cc1OC	-14%	-4	-2	0%	-3%	-22%
CC(C)CNC(=S)NC(=O)c1csc([N+](=O)[O-])c1	?	11	11	-4%	-4%	9%
O=C(NCCSc1ccccc1)c1ccccc1	-23%	114*	31*	-9%	4%	-30%
Cc1ccc(C(=O)Nc2nc(C)c(C(=O)N(C)C)s2)o1	-8%	80*	37*	?	-9%	-12%
CN1CCN(C(=O)/C=C/c2ccc([N+](=O)[O-])o2)CC1	·	29*	19*	-1%	-16%	-4%
COc1ccc(N=C2NN=C(c3ccc4c(c3)OCCO4)CS2)cc1	-3%	6	21*	3%	-3%	-27%
